# mHTT-CaM PPI inh: inhibitors of human mutant huntingtin-calmodulin interaction; P42858; AlphaScreen His-mHTT/GST-CaM binding, luminescence; inhibition, % at 15 µM; hit rate 3.6% among 190,000;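 note: 0% = both proteins with DMSO and 100% = one protein alone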
# Pf apPOL block: Pf-apPOL DNA polymerase inhibition. Recombinant Pf-apPOL, molecular beacon fluorescence, 1.5 h. inhibition, % at 10 µM. AID 1794808. hit rate 0.25% among 210,000
# Starred values were filed as active, the others as inactive; x = not tested or not shown; ! = a repeat was not active. The sample as a whole holds a higher share of hits than the screen did. Cut-off read from the data, not from the text of the source: active = inhibition above about 50%; inactive = the rest.
SMILES,mHTT-CaM PPI inh,Pf apPOL block
CC1Cc2ccccc2N1C(=O)c1ccc(Cl)cc1 (configuration not stated),-39,2
O=[N+]([O-])c1ccccc1-c1cc(-c2cc(Cl)ccc2O)n[nH]1,100*,2
O=C(NCc1ccc(N2CCOCC2)cc1)c1cc2cn(C3CC3)cc2s1,21,8
Cc1nc(Nc2ccc3c(c2)OCCO3)nc(Nc2ccc3c(c2)OCCO3)c1[N+](=O)[O-],24,x
CCCCN(CCCNC(=O)CC(C(=O)N1CCc2ccccc21)n1ccnc1)c1ccccc1 (configuration not stated),77*,-6
CCCn1cnnc1C1CCN(C(=O)Cc2c[nH]c3ccccc23)CC1,13,2
CCOc1ccc(C(C)=O)cc1CC(C(N)=O)C(N)=O,-2,-4
O=Cc1cn(CC(=O)N2CCCCCC2)c2ccccc12,1,-4
O=C(Nc1nnc2ccccn12)c1cc(F)cc(F)c1,82*,-11
Cc1ccc(Cl)cc1N1CCN(CC(O)COc2ccccc2[N+](=O)[O-])CC1 (configuration not stated),91*,6
COc1ccc(OC)c(NC(=O)c2c(NCc3ccncc3)sc3c2CCCC3)c1,70*,-17
COc1ccc(-c2ccc(CN3C(C(C)C)C(=O)N(Cc4cn(CC5CCCCC5)nn4)CCS3(=O)=O)cc2)cc1 (configuration not stated),20,-1
O=C(O)c1cc(-c2ccc(-c3c(-c4ccco4)noc3-c3ccccc3)cc2)nc2ccccc12,69*,74*
O=C(Nc1c2c(nn1-c1ccccc1)CSC2)c1ccco1,77*,-12
CC(C)C(C(=O)O)N1C(=O)C(=Cc2cccc(Br)c2)SC1=S (configuration not stated),59*,-31
O=C(c1nc(-c2cccc(F)c2)n2c1CCCCC2)N1CCN(c2ccccc2)CC1,78*,-4
C=CCc1c(C)[nH]c2ccc(OC)cc2c1=O,0,-8
O=C(Cn1c(C(F)(F)F)nc2ccccc21)NCc1ccco1,1,-1
Cc1cccc(N(C)C(=O)CN(C)S(=O)(=O)c2ccc3[nH]c4c(c3c2)CCCC4)c1,62*,-4
CN(C)c1ccc(CN2CCc3nc(Nc4ccc5c(c4)OCO5)ncc3C2)cc1,40,0
C=CSc1sc(Cl)c(N2CCCC2)c1[N+](=O)[O-],75*,6
O=C1CCC[C@@H]2C=C[C@H](c3ccc(Br)cc3)[C@H]3CCN1[C@@H]32,52*,-33
CCN(CC)S(=O)(=O)c1ccc(-c2csc(=Nc3cccc(C)c3)n2CCCO)cc1,64*,0
CCCCNC(=O)c1cnn2c(C)c(Cc3cc(C)ccc3C)c(C)nc12,11,0
CC(=O)Nc1ccc(C(=O)NCc2cccc(F)c2)c(N2CCOCC2)c1,-3,-3
SMILES,mHTT-CaM PPI inh,Pf apPOL block
O=C(Nc1ccc(F)cc1)N1CCn2cccc2C1Cc1ccccc1 (configuration not stated),69*,-8
CCc1ccc(N(CC)C(=O)c2ccc3[nH]c4c(c3c2)CN(C(C)=O)CC4)cc1,68*,-2
Cc1ccccc1Sc1ccccc1C(=O)O,x,-2
O=C(c1ccc(N2CCOCC2)nn1)N1CCN(c2cccc(C(F)(F)F)c2)CC1,21,-3
Oc1ccccc1C1OC2CCCCC2C2=CCCCC21 (configuration not stated),-8,-7
Cc1ccc(C(=O)Nc2c3c(nn2-c2ccccc2C)CSC3)cc1,43,-4
C=CCN1C(=O)NC2(CCCCC2)C1=O,-9,-8
O=C1CCCC2=C1C(c1ccc(OCc3ccccc3F)c(Cl)c1)C1=C(CCCC1=O)N2,-6,-4
Cc1ccc(-c2csc(NC(=O)c3ccc([N+](=O)[O-])cc3Cl)n2)cc1,14,-2
OCCNCC(O)Cn1c2ccccc2c2ccccc21 (configuration not stated),2,-4
O=C(Nc1ccc2nc(-c3ccco3)c(-c3ccco3)nc2c1)NC1CC1,99*,-2
Cc1cc(C)n2nc(SC(C)C(=O)NCc3ccccc3)nc2n1 (configuration not stated),25,8
CC(=O)Nc1c(Cl)cc(N2C(=O)c3ccc(C(=O)O)cc3C2=O)cc1Cl,-12,-3
Cc1ccc(C2=NN3C(C2)c2ccccc2OC32CCCCC2)o1 (configuration not stated),53*,-6
COc1ccccc1CCC(=O)N1CCc2c(nc3cc(-c4ccccc4)[nH]n3c2=O)C1,59*,3
O=C(C1COc2ccccc2O1)N1CCN(Cc2ccccc2)CC1 (configuration not stated),4,-6
O=C1c2ccccc2C(=O)c2c1oc1c3c(ccc21)OCN(CCc1ccccc1)C3,61*,-4
COc1ccccc1-c1cc(CC(C)C)nc(C#N)c1N,3,-9
O=C(Cn1cnc2ccccc2c1=O)NCCO,-6,-3
O=C1CCCC2=C1C(c1ccco1)C1=C(N2)c2ccccc2C1=O (configuration not stated),26,-2
Oc1c(Cl)cc(Cl)cc1CNc1ccc(F)c(F)c1,100*,0
COc1ccc([N+](=O)[O-])cc1NC(=O)C1CC(=O)OC12CCCCC2 (configuration not stated),1,6
O=C(Nc1nc(-c2ccccn2)cs1)c1cc(-c2ccco2)on1,100*,-213
N#CC1=C(N)Oc2cc(N)ccc2C1c1ccc(-c2ccccc2)cc1 (configuration not stated),2,-7
COc1cc(C2CC(=O)Oc3ccc(C(C)(C)C)cc32)cc(OC)c1OC (configuration not stated),30,-1
SMILES,mHTT-CaM PPI inh,Pf apPOL block
O=[N+]([O-])c1cc(NC2OCC(O)C(O)C2O)ccc1S(=O)(=O)O (configuration not stated),-5,62*
COc1cc(N2CN=c3s/c(=C\c4ccccc4)c(=O)n3C2)cc(OC)c1OC,35,-8
COc1cc(C)c(-c2n[nH]c(C)c2Oc2ccccc2)c(O)c1,7,4
O=C(c1cc(F)c(F)cc1Cl)N1CCCCC1,-5,2
O=C(NC(NCc1ccccc1)C(Cl)(Cl)Cl)c1cccc([N+](=O)[O-])c1 (configuration not stated),20,0
O=S(=O)(c1ccc(-n2cnnn2)cc1)c1ccc(-n2cnnn2)cc1,-4,x
CN(CC(=O)NC1CCCCCC1)S(=O)(=O)c1ccc2[nH]c3c(c2c1)CCCC3,59*,-1
CC(=O)N1CCN(Cc2ccc(Cl)cc2)CC1,-5,2
CC(C)CN(Cc1c(O)ccc2c(=O)c(-c3ccc4c(c3)OCCO4)coc12)CC(C)C,14,-3
N#Cc1cc(C#N)c(=S)[nH]c1N,4,x
CCc1cc(-c2[nH]ncc2-c2ccc(F)cc2)c(O)cc1OC,74*,9
CC1CCN(c2oc(-c3ccccc3)nc2C#N)CC1,12,2
CCOc1cc(C=O)ccc1OCc1cccc([N+](=O)[O-])c1,2,1
CCCCN1CC(N2CCN(C3CCN(C)CC3)CC2)CS1(=O)=O (configuration not stated),-6,-5

# From PubChem
